Assay outcomes from PubChem.
Sfp PPTase inh: Sfp phosphopantetheinyl transferase inhibition; hit rate 3.5% among 310,000; Biochemical Sfp PPTase activity, qHTS; Potency, µM, for inactives: largest response in the series, negative = inhibition, most hits filed as inhibitors; AID 1490; Q9F4F7;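 also: the enzyme is Sfp with the accession as filed and its product quenches rhodamine fluorescence; 0% = enzyme reaction without inhibitor and -100% = no enzyme wells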
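Compounds were incubated with enzyme (final 15 nM) for 15 min at room temperature before substrate addition started the reaction. Fluorescence at 525 nm excitation, 598 nm emission was recorded immediately and after 30 minutes.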
BAZ2B block: inhibitors of human BAZ2B bromodomain; Q9UIF8; AlphaScreen BAZ2B-H3K14Ac peptide displacement; Potency, µM (top dose mostly 114 µM), without a hit: at the highest dose activity change, negative = inhibition, most hits filed as inhibitors; hit rate 4.4% among 360,000; AID 504333; also: % is scaled to controls: 0 for no effect and ±100 for the full control effect; nearly all actives have a fitted effect of over 60% in size
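BAZ2B (50 nM) with biotin-H3(5-23)K14Ac peptide (50 nM) in PBS pH 7.4, 0.01% Tween-20, preformed 30 min, then compound 30 min at room temperature; top concentration 110uM. AlphaScreen streptavidin donor/nickel chelate acceptor beads (10 ug/mL final), 20 min dark, signal read.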
L3MBTL1 block: L3MBTL1 (human) inhibition; Q9Y468; AlphaScreen L3MBTL1–H3K9me1 peptide binding; Potency, µM (doses to about 57.1 µM), for the others: at the top dose activity, negative = inhibition, usual class: inhibitors; hit rate 0.66% among 230,000; AID 485360; also: % is scaled to controls: 0 for no effect and ±100 for the full control effect; nearly all actives have a fitted effect of over 60% in size
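AlphaScreen assay: L3MBTL1 (50 nM final) was preincubated 30 min at room temperature with biotinylated H3(1-15)K9me1 peptide (75 nM final), then 30 min with library compounds; streptavidin donor and nickel chelate acceptor beads (10 ug/mL final) added, 30 min dark.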
JMJD2A Tudor inh: blocks the human JMJD2A Tudor domain. AID 504339. hit rate 4.4% among 390,000. Potency, µM (doses to about 114 µM), without a hit: at the top dose activity change, negative = inhibition, most hits filed as inhibitors. AlphaScreen JMJD2A-Tudor / H3K4me3 peptide binding; also: % is scaled to controls: 0 for no effect and ±100 for the full control effect; nearly all actives have a fitted effect of over 50% in size
HP1b binding inh: HP1-beta chromodomain-methylated histone interaction inhibition; AlphaScreen HP1-beta / biotin-H3K9me3 peptide binding; P83916; hit rate 0.56% among 390,000; Potency, µM (series often up to 114 µM), for inactives: at the highest dose activity change, negative = inhibition, usual class: inhibitors; also: nearly all actives have a fitted effect of over 70% in size
Target sequence (P83916 whole entry, looked up): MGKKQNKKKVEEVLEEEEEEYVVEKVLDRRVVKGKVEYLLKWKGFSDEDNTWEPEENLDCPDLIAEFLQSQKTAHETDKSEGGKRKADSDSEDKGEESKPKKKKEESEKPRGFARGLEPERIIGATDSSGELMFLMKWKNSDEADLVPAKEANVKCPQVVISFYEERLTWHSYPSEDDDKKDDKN
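AlphaScreen: HP1-beta (50 nM) preformed 30 min with biotin-H3(1-18)K9me3 peptide (50 nM) in PBS pH 7.4, 0.01% Tween-20. Compound added for 30 min at RT, then streptavidin donor/nickel chelate acceptor beads (10 ug/mL) for 30 min.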
G9a inh: blocks human histone lysine methyltransferase G9a; Q96KQ7; G9a H3K9 monomethylation, AlphaScreen, 2 h; Potency, µM (top dose mostly 102 µM), without a hit: at the highest dose activity, negative = inhibition, most hits filed as inhibitors; hit rate 8.8% among 350,000; also: % is scaled to controls: 0 for no effect and ±100 for the full control effect; nearly all actives have a fitted effect of over 75% in size
Target sequence (Q96KQ7 913-1193 limits assumed): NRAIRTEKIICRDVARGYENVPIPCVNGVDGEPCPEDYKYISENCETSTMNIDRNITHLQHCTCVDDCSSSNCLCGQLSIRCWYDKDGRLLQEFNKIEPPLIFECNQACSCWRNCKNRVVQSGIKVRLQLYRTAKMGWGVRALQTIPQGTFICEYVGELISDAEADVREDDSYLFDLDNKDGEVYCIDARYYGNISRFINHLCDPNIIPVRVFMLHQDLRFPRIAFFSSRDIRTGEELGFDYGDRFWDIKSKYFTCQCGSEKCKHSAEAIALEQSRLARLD
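Quantitative HTS format: methyltransferase activity on a biotin-tagged H3K9 peptide is measured by AlphaScreen, using a rabbit anti-monomethyl-H3K9 antibody with streptavidin donor and anti-IgG acceptor beads. Final levels are 20 nM enzyme, 500 nM peptide, 20 uM SAM; 2 h RT.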
The depositor's hits bear a star; u = inconclusive; x = no result given; [ ] = remark or other dose. Shown are actives, neighbours in structure and some others; about 12% of the full set was active somewhere. Calls follow the shape of the dose curve; as a rule, active = well fitted curve in the direction sought with a large enough effect; inconclusive = small, poorly fitted or top-dose-only effect, or another doubt; inactive = no such curve, though single readings can be large; an effect the other way counts as inactive or inconclusive. Potency is read from the fitted curve at half-maximal effect.

SMILES	Sfp PPTase inh	BAZ2B block	L3MBTL1 block	JMJD2A Tudor inh	HP1b binding inh	G9a inh
O=S(=O)(Nc1ccc(Br)cc1)c1cccc2nonc12	15%	-34%	x	-29%	7%	79µM*
COc1ccc(N2CCN(CCCNC(=O)c3nnc(Cc4ccc(F)cc4)o3)CC2)cc1	x	35µM*	x	-8%	7%	-51%[59 µM]
O=C(Nc1nc(=O)c2ccccc2s1)c1ccccc1	50µM*	-7%	9%	-34%	18%	u
Cc1cc(-n2c(C)cc(C(=S)N3CCOCC3)c2C)ccc1Br	-27%	45µM*	-1%	u	u	13µM*
O=C(COc1ccccc1)Nc1cc(Cl)ccc1Cl	17%	20%	36%	1%	26%	x
CCC(=O)NC(=S)NNC(=O)c1ccc(OC)cc1	56µM*	4%	5%	22µM*	32%	22µM*
COc1ccc(CC(=O)NC(C)c2nnc(SCC(=O)c3ccc(Br)cc3)n2C)cc1 (centres undefined)	u	-25%	x	-11%	10%	40µM*
Cc1sc2nc(CSc3nnc(Cc4cccs4)n3C3CCCCC3)[nH]c(=O)c2c1C	-17%	12%	-7%	-21%	37%	45µM*
CCCCCOc1ccc(Cl)cc1CN1CCOCC1	6%	11%	x	16%	80%	-7%
O=C(Nn1c(-c2ccccc2)nc2ccccc2c1=O)c1ccco1	-7%	-3%	-5%	3%	54%	10%
CCc1noc(C)c1C(=O)Nc1nc2ccc(F)cc2s1	x	5%	12%	-21%	23%	16µM*
C/C(=N/Nc1ccc([N+](=O)[O-])cc1)c1c[nH]c2ccccc12	6%	40µM*	u	u	u	u
NC(N)=N/N=C/c1ccc(OCc2ccc(Cl)cc2)cc1	22µM*	-7%	3%	u	-9%	u
Cc1c(P(=S)(c2ccccc2)c2ccccc2)c2ccccc2n1C(=O)Cc1ccccc1	x	x	x	-7%	x	x
CCCCNC(=O)CS(=O)Cc1nc(-c2cccs2)oc1C (centres undefined)	12%	-2%	x	-9%	35%	50µM*
COc1ccc(C(=O)NC(=S)NNC(=O)c2ccc(C)cc2)cc1	x	x	x	u	9%	x
CCOc1ccccc1C(=O)NCC(=O)NCC1CCCCC1	11%	3%	x	-4%	23%	6%
CC(=O)N1CCC(Nc2ccc(C)cc2)CC1	13%	3%	x	-20%	11%	u
COc1ccc(Cl)cc1-c1ccc(C(=O)O)o1	112µM*	x	x	x	x	u
COc1ccc(/C=C/C(=O)N2CCN(c3ccccn3)CC2)cc1	4%	-10%	x	-7%	22%	0%[0.501 µM]
O=C1C2CCCN2C(c2ccccc2)N1c1ccc(F)cc1 (centres undefined)	-5%	-3%	-1%	-2%	67%	-21%
O=C(CCN1C(=O)/C(=C/c2ccccc2)SC1=S)NCCCN1CCOCC1	-4%	-13%	x	-13%	4%	8%
COc1ccc(N2CC(NC(=O)/C=C\c3ccc4c(c3)OCO4)CC2=O)cc1OC (centres undefined)	x	-2%	x	-1%	23%	1%[59 µM]
CCc1cccc(CC)c1NC(=O)c1cccc(N)c1	17%	-5%	x	56µM*	u	36%[12.7 µM]
COc1ccc(C(=O)Nc2ccc(-c3cc4ccccc4oc3=O)c(C)c2)cc1Br	x	0%	x	-14%	35%	u
SMILES	Sfp PPTase inh	BAZ2B block	L3MBTL1 block	JMJD2A Tudor inh	HP1b binding inh	G9a inh
CCN1CCN(Cc2ccc(OCc3ccccc3)c(OC)c2)CC1	11%	-1%	2%	-27%	22%	u
Cc1cc(C)n(-c2ccnc3cc(Cl)ccc23)n1	6%	3%	x	6%	39%	17%
O=C(COC(=O)c1ccccc1C(=O)c1ccccc1)Nc1cccc([N+](=O)[O-])c1	0%	-37%	-3%	u	4%	3%[59 µM]
COc1ccc(NC(=O)N2CC3(CCN(S(=O)(=O)c4ccccc4)CC3)C2)cc1	15%	x	x	x	x	-5%[12.7 µM]
CCOC(=O)c1c(C)[nH]c(C)c1S(=O)(=O)N1CCC(C(=O)Nc2ccc(C)c(N(C)C)c2)CC1	x	-35%	x	-19%	22%	u
CCOC(=O)N1CCN(c2c(NCCCN(CC)c3cccc(C)c3)c(=O)c2=O)CC1	-2%	1%	x	-24%	-17%	14µM*
O=C(CSC(=O)c1ccccc1)Nc1ccccc1F	x	x	-7%	-15%	u	x
OCCC#Cc1c(-c2ccsc2)sc2ccccc12	3%	-4%	6%	-14%	18%	11µM*
CCCOc1ccc(C(=O)CCN2CCCCC2)cc1	-26%	-7%	-8%	-13%	29%	18µM*
O=C1N(Cc2cccc(Cl)c2)C[C@@H]2C[C@@H](c3ccccn3)N3CCC[C@@]123	50µM*	79µM*	-12%	-25%	18%	25µM*
C=CCOc1cccc(C2/C(=C(/O)c3ccccc3)C(=O)C(=O)N2CCN2CCOCC2)c1 (centres undefined)	13%	u	-4%	79µM*	12%	u
O=C(COc1cccc2cccnc12)N/N=C/c1cccn1-c1ccc(F)cc1	-24%	28µM*	-22%	20µM*	u	35µM*
CCCCNCC(O)(c1ccc(Cl)cc1)c1ccc(Cl)cc1	17%	2%	36%	1%	10%	1%
CCOc1ccc(NC(=O)c2cc(-c3ccc(C)c(F)c3)on2)c([N+](=O)[O-])c1	x	-5%	x	-5%	23%	u
O=[N+]([O-])c1cccc(Cl)c1CSc1ccccn1	-13%	u	-12%	-5%	50%	45µM*
O=[N+]([O-])c1ccc(N2CCN(Cc3ccccc3)CC2)s1	2%	u	x	-16%	5%	-30%[2.33 µM]
COC(=O)C[C@H]1c2ccccc2C2=C(C[C@@H](C)[C@H]3C(=O)N(c4ccccc4)C(=O)[C@@H]23)N1C(=O)OC	9%	x	x	x	x	x
O=C(NCCSc1ccccn1)c1ccc(Cl)cc1	14%	2%	x	-8%	53%	11%[59 µM]
CCOC(=O)c1cnc2c(C(F)(F)F)cccc2c1Nc1cccc(C(=O)OC)c1	x	16%	x	25%	63%	12%[59 µM]
CC(C)c1ccc(NC(=O)CCS(=O)(=O)c2ccc(Br)s2)cc1	x	0%	x	-12%	15%	u
CO[C@H]1OC[C@@]2(C)[C@@H]3C4=C(CN2C(=O)OC(C)(C)C)[C@H](C)[C@H](CO)[C@H](CO)[C@H]4CC[C@H]13	10%	x	x	x	x	x
O=C(CN1C(=O)C2CC=C(Cl)CC2C1=O)Nc1ccc(C(=O)O)cc1 (centres undefined)	-13%	-12%	u	-25%	12%	13µM*
